This is one part of the list. Values without a mark were called inactive. The source made the active and inactive calls.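 The calls were made as follows, unless noted: active = inhibition above a set limit taken from the earlier primary screen (cut at about 63% in these data); inactive = the rest.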

Chain of Neuropeptide Y receptor type 2 (Homo sapiens) (P49146 whole entry, looked up): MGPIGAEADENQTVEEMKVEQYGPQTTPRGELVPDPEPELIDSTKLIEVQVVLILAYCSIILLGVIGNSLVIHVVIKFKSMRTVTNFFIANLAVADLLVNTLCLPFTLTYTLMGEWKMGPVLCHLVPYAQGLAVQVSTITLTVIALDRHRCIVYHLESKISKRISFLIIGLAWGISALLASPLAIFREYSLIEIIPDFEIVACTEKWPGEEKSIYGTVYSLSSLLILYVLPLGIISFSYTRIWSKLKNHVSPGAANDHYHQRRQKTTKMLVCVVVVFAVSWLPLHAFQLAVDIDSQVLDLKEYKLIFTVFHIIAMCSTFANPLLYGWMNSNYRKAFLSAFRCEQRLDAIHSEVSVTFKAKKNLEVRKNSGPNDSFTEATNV

Test system in the first assay: not listed separately
In words: blockers of isoproterenol-driven CNG channel signal – cell-based, HEK293-CNG parental, membrane potential fluorescence, counter-screen for NPY-Y2 potentiator project (AID 1703;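 active = inhibition above the control-well mean plus 3 SD of those wells, cut at about 22% in these data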;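 also: 0% = DMSO with isoproterenol and 100% = DMSO without isoproterenol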). As to conditions: isoproterenol cAMP, at 3.6 µM, stronger effect = higher value. (In general: The purpose of a counterscreen is to sort out artefacts and off-target activity.)
Broadly, the inhibition is the change of the read-out against control, counted positive when it falls. On to `CN(C)c1ccc(CNC2C3CC4CC(C3)CC2C4)cc1` (configuration not stated), for which the inhibition was 5.13%.
On the same count and under the same terms, the result for `N/C(=N\S(=O)(=O)c1cc(C(F)(F)F)cc(C(F)(F)F)c1)c1cccs1` reads 25.6% (active); that for `O=C1NC(c2ccc(-c3ccccc3[N+](=O)[O-])o2)C(C(=O)c2ccc(Cl)cc2)C(O)(C(F)(F)F)N1` (configuration not stated), 31.2% (active).
On the same count and under the same terms, the result for `O=C(NCc1ccccc1)c1ccc(S(=O)(=O)Nc2cccc(C(F)(F)F)c2)cc1` reads 16.6%; that for `COc1cc(NC(=O)c2ccccc2NS(=O)(=O)c2ccc(Cl)s2)cc(OC)c1`, -9.95%.
Still for that read-out and setting: the result for `CN(Cc1ccccc1)C(=O)CCNC(=O)Cn1cnc2ccccc2c1=O` reads 11.2%; that for `O=C(Nc1sc2c(c1-c1nc3ccccc3[nH]1)CCCC2)C1CC1`, 19.9%; that for `Cc1ccc(CCNC(=O)C2CCN(S(=O)(=O)N3CCCC3)CC2)cc1`, -4.94%.
On to `CC(Nc1ccccc1)c1cccnc1` (configuration not stated), for which the inhibition is 2.7%.
For `CC(=O)c1ccc2c(c1)OCCOCCOc1ccc(C(C)=O)cc1OCCOCCO2`, the inhibition is 22.4% (active).
Still for that read-out and setting: under `COc1ccc2nc(NC(=O)NC3CCCCC3)sc2c1` stands 56.1% (active).

Another assay addresses Neuropeptide Y receptor type 2 (Homo sapiens) (UniProt P49146). Kind of assay: agonism at human Y2 receptor without NPY – cell-based, fluorescence, counter-screen for NPY-Y2 potentiator project (AID 1710;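 active = activation above the mean of solvent-only control wells plus 3 SD, cut at about 10% in these data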;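 also: cells stimulated by isoproterenol with no NPY added so direct agonism is tested; 0% = DMSO with isoproterenol alone and 100% = NPY at EC100 plus isoproterenol; agonism lowers probe fluorescence through less cAMP and CNG channel opening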). As to conditions: HEK293 Y2/CNGC cells, membrane potential fluorescence, agonist mode; at 3.6 µM; stronger effect = higher value.
Take `CN(C)c1ccc(CNC2C3CC4CC(C3)CC2C4)cc1` (configuration not stated): the activation is -2.65%.
The same measure, in the same setting: the result for `N/C(=N\S(=O)(=O)c1cc(C(F)(F)F)cc(C(F)(F)F)c1)c1cccs1` reads 23.1% (active).
On the same count and under the same terms, under `O=C1NC(c2ccc(-c3ccccc3[N+](=O)[O-])o2)C(C(=O)c2ccc(Cl)cc2)C(O)(C(F)(F)F)N1` (configuration not stated) stands 32.6% (active); under `O=C(NCc1ccccc1)c1ccc(S(=O)(=O)Nc2cccc(C(F)(F)F)c2)cc1`, 19.8% (active); under `COc1cc(NC(=O)c2ccccc2NS(=O)(=O)c2ccc(Cl)s2)cc(OC)c1`, -3.82%.
Still for that read-out and setting: under `CN(Cc1ccccc1)C(=O)CCNC(=O)Cn1cnc2ccccc2c1=O` stands 18.3% (active); under `O=C(Nc1sc2c(c1-c1nc3ccccc3[nH]1)CCCC2)C1CC1`, 24.5% (active).
As to `Cc1ccc(CCNC(=O)C2CCN(S(=O)(=O)N3CCCC3)CC2)cc1`, the activation was -8.83%.
On the same count and under the same terms, under `CC(Nc1ccccc1)c1cccnc1` (configuration not stated) stands 17.8% (active).
Turning to `CC(=O)c1ccc2c(c1)OCCOCCOc1ccc(C(C)=O)cc1OCCOCCO2`, the activation was 26.6% (active).
The same measure, in the same setting: under `COc1ccc2nc(NC(=O)NC3CCCCC3)sc2c1` stands 53.9% (active).

Test system in the next assay: not listed separately
In words: suppression of KLF5 promoter-driven luciferase – DLD-1 cells, luminescence, confirmation (AID 1834).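 Also: 0% = DMSO wells and 100% = LY294002 at 200 µM.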 As to conditions: DLD-1 KLF5 promoter firefly luciferase reporter, at 4 µM, stronger effect = higher value.
Consider `CC(=O)c1ccc(Oc2cc(C)nc(-n3nc(C)cc3C)n2)cc1`, for which the inhibition was 63.5% (active).
On to `COc1ccc(Nc2cc(C)nc(-n3nc(C)cc3C)n2)cc1`, for which the inhibition was 78.8% (active).
Same read-out and setting: the result for `Cc1ccc(/C=N/NC(=O)COc2ccccc2-c2ccccc2)cc1` reads 85.4% (active); that for `CCOc1cc(C(=O)N2CCc3cc(OC)c(OC)cc3C2)ccc1OC(F)F`, 85.3% (active); that for `CN(c1ccc2nc3ccccc3c(=O)n2n1)C1CCCCC1`, 72.9% (active).
Still for that read-out and setting: the result for `CCOc1ccccc1NC(=O)Cn1nnc(C(=O)NCc2cccs2)c1N` reads 83.1% (active).
The same measure, in the same setting: the result for `O=c1cc(-c2ccccc2)[nH]c2cc(F)ccc12` reads 77.9% (active); that for `CCNC(=O)CCc1nc(-c2ccc(C(C)(C)C)cc2)no1`, 56%.
For the compound `CCn1c(SCC(=O)Nc2nccs2)nnc1-c1ccncc1`, the inhibition was 3.83%.
The same measure, in the same setting: the result for `CSc1nc(N(C)NC(=O)c2cccc(C)c2)c2ccccc2n1` reads 88.7% (active); that for `COc1ccccc1N1CCN(C(=O)c2cc(=O)c3cc(C)cc(C)c3o2)CC1`, 87.3% (active); that for `COc1cccc(/C=N/Nc2ncc(C(F)(F)F)cc2Cl)c1O`, 99.8% (active).
On the same count and under the same terms, under `Cc1ccc2[nH]c(=O)c(CN(CCCN(C)C)C(=O)Nc3cccc(Cl)c3)cc2c1` stands -15.6%; under `CN(CCO)c1ccc(/C=N/Nc2nncc3ccccc23)cc1`, 91.2% (active); under `COc1ccccc1C1C2=C(COC2=O)Nc2cc3c(cc21)OCO3` (configuration not stated), 88.1% (active).
Same read-out and setting: the result for `C[C@@H]1C[C@@H]2O[C@H]2/C=C\C=C\C(=O)Cc2c(Cl)c(O)cc(O)c2C(=O)O1` reads 67.1% (active); that for `CCOC(=O)CSC1=C(C#N)C(c2sccc2C)CC(=O)N1` (configuration not stated), 63.3% (active); that for `CCOC(=O)c1sc(NC(=O)c2sc(C)nc2C)nc1C`, 69.3% (active).
Turning to `Cn1nccc1C(=O)NC1CCCc2c1cnn2-c1ccc(F)cc1F` (configuration not stated), the inhibition is 24.7%.
Still for that read-out and setting: the result for `COc1ccc(C(=O)Nc2ccccc2C(=O)N/N=C/c2ccc(O)c(OC)c2)cc1` reads 111% (active).

Test system in the next assay: not listed separately
Kind of assay: IEC-6 intestinal cell killing – luminescence, triplicate, cytotoxicity control for KLF5 inhibitor project (AID 1905; in the data active = inhibition above about 23%;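 also: cells exposed to compounds for 48 hours before viability read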). As to conditions: IEC-6 rat intestinal cells, viability luminescence; at 4 µM; stronger effect = higher value.
For `CC(=O)c1ccc(Oc2cc(C)nc(-n3nc(C)cc3C)n2)cc1`, the inhibition was 57.9% (active).
Same read-out and setting: the result for `COc1ccc(Nc2cc(C)nc(-n3nc(C)cc3C)n2)cc1` reads 60.9% (active); that for `Cc1ccc(/C=N/NC(=O)COc2ccccc2-c2ccccc2)cc1`, 74.2% (active).
On the same count and under the same terms, the result for `CCOc1cc(C(=O)N2CCc3cc(OC)c(OC)cc3C2)ccc1OC(F)F` reads 59.4% (active); that for `CN(c1ccc2nc3ccccc3c(=O)n2n1)C1CCCCC1`, 9.18%.
On the same count and under the same terms, the result for `CCOc1ccccc1NC(=O)Cn1nnc(C(=O)NCc2cccs2)c1N` reads 58.1% (active).
Regarding `O=c1cc(-c2ccccc2)[nH]c2cc(F)ccc12`, the inhibition was 59.3% (active).
The same measure, in the same setting: under `CCNC(=O)CCc1nc(-c2ccc(C(C)(C)C)cc2)no1` stands -2.69%; under `CCn1c(SCC(=O)Nc2nccs2)nnc1-c1ccncc1`, 8.72%; under `CSc1nc(N(C)NC(=O)c2cccc(C)c2)c2ccccc2n1`, 73.4% (active).
Turning to `COc1ccccc1N1CCN(C(=O)c2cc(=O)c3cc(C)cc(C)c3o2)CC1`, the inhibition is 58.2% (active).
Same read-out and setting: under `COc1cccc(/C=N/Nc2ncc(C(F)(F)F)cc2Cl)c1O` stands 0.75%; under `Cc1ccc2[nH]c(=O)c(CN(CCCN(C)C)C(=O)Nc3cccc(Cl)c3)cc2c1`, 6.49%.
Same read-out and setting: under `CN(CCO)c1ccc(/C=N/Nc2nncc3ccccc23)cc1` stands -0.69%; under `COc1ccccc1C1C2=C(COC2=O)Nc2cc3c(cc21)OCO3` (configuration not stated), 82.9% (active); under `C[C@@H]1C[C@@H]2O[C@H]2/C=C\C=C\C(=O)Cc2c(Cl)c(O)cc(O)c2C(=O)O1`, 38% (active).
Take `CCOC(=O)CSC1=C(C#N)C(c2sccc2C)CC(=O)N1` (configuration not stated): the inhibition was 57.3% (active).
`CCOC(=O)c1sc(NC(=O)c2sc(C)nc2C)nc1C`: the inhibition is 2.65%.
The same measure, in the same setting: under `Cn1nccc1C(=O)NC1CCCc2c1cnn2-c1ccc(F)cc1F` (configuration not stated) stands 13.8%.
The same measure, in the same setting: under `COc1ccc(C(=O)Nc2ccccc2C(=O)N/N=C/c2ccc(O)c(OC)c2)cc1` stands 4.51%.

These data come from PubChem BioAssay.
